Values without a mark were called inactive. Activity calls are given as the source filed them. Calls come from the whole dose curve; as a rule, active = well fitted curve in the direction sought with a large enough effect in the repeat runs; inconclusive = weak or mixed curves; inactive = flat fitted curve, though single readings scatter.
Experiment: qHTS assay to test for compound auto fluorescence at 590 nm (red) in HEK293 cells (AID 720679)
Settings: red autofluorescence 540/590 nm; series mostly up to 91.3 µM
Summary of the method: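 Each well held 2,000 HEK293 cells in medium containing 10% dialyzed FBS. Following 4-5 hr attachment at 37C, 23 nL test compound or DMSO was added; plates sat overnight, and red fluorescence (540/590nm) was recorded.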
% is set by controls: 0 for no effect and ±100 for the full control effect.

Structure (SMILES) | outcome | fluorescence, % of fluorescent control
CC(C)COCC(CN(Cc1ccccc1)c1ccccc1)N1CCCC1 (configuration not stated) | inactive | –
C=C(C)CCCC(C)CCO (configuration not stated) | inactive | –
C=CC(=O)[O-].C=CC(=O)[O-].[Zn+2] | inactive | –
CCC(OCCCOC)OC(C)=O (configuration not stated) | inactive | –
O=C1c2ccccc2C(=O)C1(O)O | inactive | –
CCOC(=O)c1ccc(OCCN2C[C@H](O)[C@@H](O)[C@H](O)[C@H]2CO)cc1 | inactive | –
CC=C(Cl)Cl | inactive | –
CCCCCCNC(=O)n1cc(F)c(=O)[nH]c1=O | inactive | –
COc1ccccc1N1CCN(CCCCNC(=O)c2ccc(-c3ccc(C(C)=O)cc3)cc2)CC1 | inactive | –
CCn1cc(C(=O)O)c(=O)c2cc(F)c(N3CCNCC3)cc21 | inactive | –
O=C1NC(=O)c2cc([N+](=O)[O-])ccc21 | inactive | –
OC(CCN1CCCC1)(c1ccccc1)C1CCCCC1 (configuration not stated) | – | -0.0138% [at 18.6 µM]
O=C(CCc1ccc(O)cc1)c1c(O)cc(O)cc1O | inactive | –
CC(=O)OCC[N+](C)(C)C | inactive | –
CCC=CC#N | inactive | –
O=c1c(O)c(-c2ccc(O)cc2)oc2cc(O)cc(O)c12 | inactive | –

Structure (SMILES) | outcome | fluorescence, % of fluorescent control
CC/C=C1/OC(=O)c2ccccc21 | inactive | –
CN1CCCN=C1COC(=O)C(O)(c1ccccc1)C1CCCCC1 (configuration not stated) | inactive | –
O=C1c2ccccc2C(=O)c2c(O)c(O)cc(O)c21 | inactive | –
CC(CCC(=O)O)C(=O)O (configuration not stated) | inactive | –
C(=C\c1ccccc1)/c1ccccc1 | inactive | –
C=C(C)C(=O)OCCCCCCCCCCCCC | inactive | –
CCC1NC(=O)c2cc(S(N)(=O)=O)c(Cl)cc2N1 (configuration not stated) | – | -0.132% [at 18.6 µM]
CC(C)C(O)(c1ccc(OC(F)(F)F)cc1)c1cncnc1 (configuration not stated) | inactive | –
C1C[C@@H]2[C@H]3CC[C@H](C3)[C@@H]2C1 | inactive | –
C=C(C)[C@@H]1CCC2=CCC[C@@H](C)[C@]2(C)C1 | inactive | –
Clc1cc(Cl)nc(Cl)n1 | inactive | –
COc1cc(C(=O)NCCCCCC(=O)O)cc(OC)c1OC | inactive | –
O=c1[nH]c2ccc(Cl)cc2o1 | inactive | –
CCC(=O)OC | inactive | –
C=CC(=O)OCC1CC2CC1C1CCC(COC(=O)C=C)C21 (configuration not stated) | inactive | –
Cc1cc2c(OCC(CNC(C)(C)C)OC(=O)c3ccccc3)cccc2[nH]1 (configuration not stated) | inactive | –

From PubChem BioAssay (Tox21)
